Compound activity (PubChem)
Nrf2 block = blocks Nrf2 signaling. A549 ARE-Fluc reporter, luciferase luminescence, 18-24 h. Potency, µM (highest dose often 46 µM), without a hit: at the top dose activity change, negative = inhibition, hits mostly inhibitors. actives 2.1% (n = 360,000). AID 504444; also: % is scaled to controls: 0 for no effect and ±100 for the full control effect; nearly all actives have a fitted effect of over 60% in size
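Nrf2 activity is the BugLite luminescence, read 15 min after reagent at room temperature, following CellTiter-Fluor cytotoxicity readout (30 min, 37C). Compound titrations were applied for 18-24 h to 5000 A549 ARE_Fluc cells/well in 5% FBS OPTI-MEM.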
TGFb SMAD3 inh = blocks TGF-b signaling | HepG2 CAGA-GFP TGF-b/SMAD3 reporter, GFP fluorescence, 18 h; TGF-beta stimulated, 500 pg/mL final | AID 588855 | Potency, µM (titrated, usually from 46.1 µM), for inactives: at the top dose activity, negative = inhibition, actives largely listed as inhibitors | actives 1.2% (n = 410,000); also: % is scaled to controls: 0 for no effect and ±100 for the full control effect; nearly all actives have a fitted effect of over 65% in size
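First, reporter cells (HEPG2 CAGA-GFP) rested 2 h at 37 degrees C. Next, compounds were pinned in and TGF-beta added to 500 pg/mL final. After 18 h, GFP was imaged per cell and summed per well.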
HepG2 viability = counter-screen for TGF-b inhibitors: cytotoxicity in HepG2 cells; HepG2 CAGA-GFP viability, ATP luminescence, 18 h; Potency, µM (series often up to 46.1 µM), inactives show at the top dose activity change, negative = cytotoxicity, actives largely listed as cytotoxic; actives 0.76% (n = 410,000)
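HepG2 CAGA-GFP cells (1000/well, DMEM with 1% FBS) received compound, then TGF-beta at 500 pg/mL final, and were incubated 18 hours at 37 degrees C. Viability was read by CellTiter-Glo luminescence. Media-only wells were set as complete cell-killing and DMSO as no toxicity.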
Nrf2 activator = activates Nrf2 signaling. AREc32 ARE-luciferase reporter (MCF7-derived line), luminescence, 24 h. Potency, µM (doses to about 46.1 µM), for inactives: top-dose activation, hits mostly activators. actives 0.31% (n = 410,000). AID 624171; also: % of control where 0% means no effect; nearly all actives have a fitted effect of over 65% in size
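Reporter line AREc32 (ARE-Fluc), seeded overnight in OPTI-MEM with 5% FBS; compound pin-transferred, 24 hr at 37 deg C, 5% CO2; luminescent read-out.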
A549 viability = A549 cytotoxicity, counter-screen for Nrf2 inhibitors | A549 ARE-Fluc cells, CellTiter-Fluor viability, 18-24 h | actives 0.16% (n = 390,000) | Potency, µM (doses to about 46 µM), for the others: top-dose activity change, negative = cytotoxicity, most hits filed as inhibitors; also: % is scaled to controls: 0 for no effect and ±100 for the full control effect
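Cytotoxicity counterscreen: CellTiter-Fluor fluorescence was measured in A549 ARE_Fluc cells after 18-24 h of compound exposure in a concentration series. The subsequent BugLite luminescent read reports ARE-luciferase activity.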
Numbers without * were called inactive; ? = inconclusive; . = no result shown; ! = a repeat was not active; [ ] = dose if it differs, or a comment. The list is not random: actives were taken first. Their share in the collection is about 3.6%. Calls follow the shape of the dose curve; as a rule, active = well fitted curve in the direction sought with a large enough effect; inconclusive = small, poorly fitted or top-dose-only effect, or another doubt; inactive = no such curve, though single readings can be large; an effect the other way counts as inactive or inconclusive. Potency is read from the fitted curve at half-maximal effect.

SMILES	Nrf2 block	TGFb SMAD3 inh	HepG2 viability	Nrf2 activator	A549 viability
COC(=O)c1cc(C(=O)NCc2ccc3c(c2)OCO3)cc([N+](=O)[O-])c1	-2%	8%	2%	0%	1%
O=C(NNC(=S)NC(=O)c1ccc(Br)cc1)c1ccc([N+](=O)[O-])cc1	21µM*	0%	-22%	3%	-2%
Cc1cc(C)n2nc(S(=O)(=O)N(C)c3ccccc3)nc2n1	10%	1%	-11%	0%	25%
CCC(C)C(=O)Nc1nc(C)c(-c2csc(Nc3cc(OC)ccc3OC)n2)s1 (stereo unspecified)	?	-28%	-7%	0%	-8%
COCCOC(=O)CSc1ncccc1-c1nc2cc(C)c(C)cc2[nH]1	15µM*	11%	-60%	3%	2%
CNCCCOc1ccc(C)cc1Br	2%	-3%	-8%	-1%	13%
CC(C)(C)C1C/C(=C/c2ccccn2)C(=O)/C(=C/c2ccccn2)C1 (stereo unspecified)	5.8µM*	0.89µM*	-24%	?	5.8µM*
Fc1ccc(NC(=S)NCCc2ccccc2)c(F)c1F	?	?	-21%	5%	-5%
Cc1ccc(N2CC(C(=O)NCCS(=O)(=O)N3CCN(c4ccc(F)cc4)CC3)CC2=O)cc1 (stereo unspecified)	3%	17%	1µM*!	-1%	0%
Cc1nc(N2CCN(C(=O)COc3ccccc3)CC2)c2c(C)c(C)sc2n1	21µM*	?	-26%	-1%	-29%
Cc1cn(C)c(CC(=O)NCc2ccccc2Cl)c1C(=O)O	.	-7%	-9%	0%	-4%
CC1Cc2cc(S(=O)(=O)N3CCC(C(=O)Nc4ccccn4)CC3)ccc2N1C(=O)C1CCC1 (stereo unspecified)	15µM*	-3%	-17%	3%	-12%
Cn1c(=O)oc2cc(S(=O)(=O)Nc3ccc(Cl)cc3)ccc21	-18%	9%	-1%	0%	1%
O=C(O)c1cc(N=Nc2c(O)ccc3ccccc23)cc(C(=O)O)c1	7%	-3%	14%	0%	?
CCC1=NN(C(=O)c2ccc([N+](=O)[O-])cc2)C(O)(c2ccccc2)C1 (stereo unspecified)	?	?	13µM*	0%[9.22 µM]	?
Cc1c(C(=O)N(C)c2ccccc2)sc2nc(-c3ccc(F)cc3)cn12	.	?	-39%	4%	-5%
COCC(=O)N(CCc1ccccc1)Cc1cc2cc(C)ccc2nc1Cl	0%	-21%	-12%	0%	6%
O=c1c(Cl)c(N/N=C/c2ccc(Cl)cc2)cnn1-c1ccccc1	-25%	?	14µM*	?	-14%
Cc1nc2sccn2c1-c1csc(NCc2ccccc2)n1	8.2µM*	?	-27%	7%	-14%
Cc1nc2cc(-c3ccccc3)nn2c(C)c1CCC(=O)N1CCN(c2ccc(F)cc2)CC1	5.2µM*	-5%	-16%	-2%	-5%
Nc1nc(Sc2ccc(C(F)(F)F)cn2)n[nH]1	23%	8%	2%	0%	0%
Cc1[nH]n2c(=O)cc(C(C)(C)C)nc2c1-c1ccccc1	7.3µM*	-2%	-36%	-1%	-24%
CC(=O)N1c2c(cc(Br)cc2S(=O)(=O)N2CCN(c3ccccc3F)CC2)CC1C (stereo unspecified)	23µM*	-26%	-16%	-1%	-7%
O=c1c2c3c(sc2nc2n1N=C(c1cccs1)CS2)CCCC3	?	13%	3%	0%	-4%
N#CCCn1cc(CNCc2cccnc2)c(-c2ccccc2)n1	23%	36%	40%	.	8%
CN(CCc1ccccc1)C(=O)c1cccc(NC(=O)Cc2cccc(NC(=O)C3CCCN(C(=O)c4ccccc4)C3)c2)c1 (stereo unspecified)	26µM*	-15%	-5%	3%	-11%
Cc1cccc(C)c1OCC(=O)N(Cc1cccs1)C1CCS(=O)(=O)C1 (stereo unspecified)	-1%	-2%	1%	0%	17%
Cc1ccc(Cn2ncc3c(N4CCN(Cc5ccc(Cl)cc5)CC4)ncnc32)cc1	8.2µM*	-16%	-2%	1%	-14%
